Measured values taken from PubChem BioAssay (NCATS).
Records with an inconclusive call do not appear. Calls of active or inactive are those of the source. Calls come from the whole dose curve; as a rule, active = well fitted inhibition curve with a large enough effect; inconclusive = small, poorly fitted or top-dose-only effect; inactive = flat fitted curve, though single readings scatter. Where a SMILES comes first, the peptide text is derived from it. Bridges are numbered along the chain shown (N, C = ends). [ ]: non-standard residue; d: D form. hArg = N=C(N)NCCCC[C@H](N)C(=O)O; Mpa = O=C(O)CCS

Experiments:
Assay in all cases: qHTS profiling for inhibitors of Plasmodium falciparum proliferation (AID 504749); note: nearly all actives have a fitted effect of over 60% in size
Conditions in all cases: P. falciparum in erythrocytes, SYBR Green DNA, 72 h; series mostly up to 28.7 µM
CP217 = tested on: CP217
Procedure, shortened: (§1)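 Quantitative HTS: compounds pinned into medium, infected erythrocytes added (0.3% parasitemia, 2.5% hematocrit), 72 h culture at 37 C under 5% CO2. Saponin/Triton lysis with SYBR Green I, overnight RT, then fluorescence read.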

CP237 = tested on: CP237
Procedure, shortened: as §1

CP238 = tested on: CP238
Procedure, shortened: as §1

CP247 = tested on: CP247
Procedure, shortened: as §1

CP250 = tested on: CP250
Procedure, shortened: as §1

CP252 = tested on: CP252
Procedure, shortened: as §1

CP256 = tested on: CP256
Procedure, shortened: as §1

CP260 = tested on: CP260
Procedure, shortened: as §1

CP262 = tested on: CP262
Procedure, shortened: as §1

CP265 = tested on: CP265
Procedure, shortened: as §1

CP266 = tested on: CP266
Procedure, shortened: as §1

CP268 = tested on: CP268
Procedure, shortened: as §1

CP269 = tested on: CP269
Procedure, shortened: as §1

CP286 = tested on: CP286
Procedure, shortened: as §1

CP291 = tested on: CP291
Procedure, shortened: as §1

CP297 = tested on: CP297
Procedure, shortened: as §1

CP305 = tested on: CP305
Procedure, shortened: as §1

CP315 = tested on: CP315
Procedure, shortened: as §1

CP325 = tested on: CP325
Procedure, shortened: as §1

CP329 = tested on: CP329
Procedure, shortened: as §1

Measured: Potency

CN1CCN(C(=O)C2CCCCC2)CC1
inactive: all assays above

O=C(OOC(=O)c1ccccc1)c1ccccc1
not listed: CP297
inactive: all other assays above

CC1CCc2cc(F)cc3c(=O)c(C(=O)O)cn1c23 (configuration not stated)
not listed: CP291
inactive: all other assays above

Cc1c(NC(=O)c2cccnc2)c(=O)n(-c2ccccc2)n1C
not listed: CP315
inactive: all other assays above

Cc1ncc(CO)c(CN)c1O
not listed: CP262
inactive: all other assays above

Cc1c(N(C)C)c(=O)n(-c2ccccc2)n1C
not listed: CP260 | CP291
inactive: all other assays above

Cc1c(NC(C)C)c(=O)n(-c2ccccc2)n1C
not listed: CP266
inactive: all other assays above

NC(=O)[C@@H]1CSSCCC(=O)N[C@@H](CCCCN=C(N)N)C(=O)NCC(=O)N[C@@H](CC(=O)O)C(=O)N[C@@H](Cc2c[nH]c3ccccc23)C(=O)N2CCC[C@H]2C(=O)N1 ([Mpa][hArg]GDWPC-NH2; disulfide 1-7)
not listed: CP266
inactive: all other assays above

CCN(CC)CCc1nc(-c2ccccc2)no1
not listed: CP260
inactive: all other assays above

CCOC(N)=O
not listed: CP260
inactive: all other assays above

COc1ccc(Cc2cnc(N)nc2N)cc1OC
not listed: CP260 | CP297
inactive: all other assays above

O=C(Cn1ccnc1[N+](=O)[O-])NCCO
not listed: CP297
inactive: all other assays above

CCN(CC)C(=O)c1cccc(C)c1
not listed: CP260
inactive: all other assays above

O=C(O)c1ccccc1C(=O)Nc1ccc(S(=O)(=O)Nc2nccs2)cc1
not listed: CP260 | CP297
inactive: all other assays above

Cc1ccsc1C(=CCCN1CCC[C@@H](C(=O)O)C1)c1sccc1C
not listed: CP266 | CP305
inactive: all other assays above
